From the antibiotic and cytotoxicity screens of Wong et al. (2023)
Screen size: about 39,000 compounds; about 3,300 (8.5%) were called active. The entries come from a sample that favours actives as a whole.

Tested on: HepG2
Experiment: cytotoxicity call (relative viability < 0.9)
Details: 10 µM

| SMILES | cytotoxicity call |
| --- | --- |
| C[C@@H]1CCCCO[C@@H](CN(C)S(C)(=O)=O)[C@H](C)CN([C@H](C)CO)C(=O)c2cc(N(C)C)ccc2O1 | inactive |
| CC(C)NC(=O)N(C)C[C@@H]1Oc2c(NS(=O)(=O)c3ccccc3)cccc2C(=O)N([C@@H](C)CO)C[C@@H]1C | inactive |
| C[C@@H]1CCCCO[C@H](CN(C)S(=O)(=O)c2ccc(Cl)cc2)[C@H](C)CN([C@@H](C)CO)C(=O)c2cc(NS(=O)(=O)c3cccs3)ccc2O1 | inactive |
| C[C@@H]1CN([C@@H](C)CO)C(=O)c2cc(NC(=O)Nc3ccc(C(F)(F)F)cc3)ccc2O[C@@H]1CN(C)Cc1ccncc1 | inactive |
| COc1ccc(NC(=O)Nc2cccc3c2O[C@@H](CN(C)Cc2ccc(-c4ccccc4)cc2)[C@@H](C)CN([C@H](C)CO)C3=O)cc1 | inactive |
| C[C@H]1CN([C@@H](C)CO)C(=O)c2c(c3ccccc3n2C)-c2ccccc2CO[C@@H]1CN(C)Cc1ccc(C(F)(F)F)cc1 | inactive |
| C[C@@H]1CN([C@@H](C)CO)C(=O)c2cc(NC(=O)Cc3cn(C)c4ccccc34)ccc2O[C@@H]1CN(C)S(=O)(=O)c1cn(C)cn1 | inactive |
| COc1ccc(NC(=O)N(C)C[C@H]2OCCCC[C@H](C)Oc3ccc(NS(=O)(=O)c4c(C)noc4C)cc3C(=O)N([C@@H](C)CO)C[C@@H]2C)cc1 | inactive |
| C[C@@H]1CN([C@H](C)CO)C(=O)c2cc(NC(=O)c3ccccc3)ccc2O[C@@H](C)CCCCO[C@@H]1CN(C)Cc1ccc2c(c1)OCO2 | active |
| O=C(O)/C=C/c1cnc[nH]1 | inactive |
| CC(=O)Nc1ccccc1 | inactive |
| O=C(C[C@@H]1C[C@@H]2c3cc(NC(=O)NC4CCCC4)ccc3O[C@@H]2[C@H](CO)O1)NCc1ccc(Oc2ccccc2)cc1 | inactive |
| O=C(C[C@H]1CC[C@H]2[C@@H](COC[C@@H](O)CN2S(=O)(=O)c2ccc(Cl)cc2)O1)N[C@@H]1CCN(Cc2ccccc2)C1 | active |
| NC(=O)C1CCN(C(=O)c2ccco2)CC1 | inactive |
| C=CCOC(=O)[C@@H]1[C@H]2C(=O)O[C@H](c3ccccc3)[C@H](c3ccccc3)N2[C@H](c2ccc(OCCOC(=O)[C@H]3C[C@H]4C(=O)NCC(=O)N4[C@H]3c3cccc(OCCO)c3)cc2)[C@@]12C(=O)Nc1ccccc12 | inactive |
| C[C@@H]1CCCCO[C@H](CN(C)Cc2ccc(C(F)(F)F)cc2)[C@@H](C)CN([C@@H](C)CO)C(=O)c2cc(NC(=O)c3ccncc3)ccc2O1 | inactive |

| SMILES | cytotoxicity call |
| --- | --- |
| C[C@@H]1CCCCO[C@@H](CN(C)Cc2ccc(Cl)c(Cl)c2)[C@H](C)CN([C@@H](C)CO)C(=O)c2cc(NC(=O)C3CCCCC3)ccc2O1 | inactive |
| C[C@@H]1CN([C@H](C)CO)C(=O)c2cc(NC(=O)NC3CCCCC3)ccc2O[C@@H](C)CCCCO[C@H]1CN(C)Cc1ccccc1 | inactive |
| C[C@@H]1CN([C@H](C)CO)C(=O)c2cc(NC(=O)Nc3ccccc3)ccc2O[C@@H](C)CCCCO[C@@H]1CN(C)C(=O)C1CCCCC1 | inactive |
| C[C@@H]1CN([C@@H](C)CO)C(=O)Cc2cc(NC(=O)NC3CCCCC3)ccc2O[C@H]1CN(C)S(=O)(=O)c1cn(C)cn1 | inactive |
| C[C@@H]1CCCCO[C@H](CN(C)CC2CCCCC2)[C@H](C)CN([C@@H](C)CO)C(=O)c2cc(NC(=O)Nc3ccc4c(c3)OCO4)ccc2O1 | active |
| C[C@H]1CN([C@@H](C)CO)C(=O)c2cccc(NC(=O)c3nc4ccccc4s3)c2O[C@@H]1CN(C)Cc1ccc(C(=O)Nc2ccccc2N)cc1 | inactive |
| COc1ccc(S(=O)(=O)Nc2ccc3c(c2)CC(=O)N([C@@H](C)CO)C[C@H](C)[C@@H](CN(C)C(=O)Nc2c(C)noc2C)O3)cc1 | inactive |
| C[C@H]1CN([C@@H](C)CO)C(=O)c2cc(NC(=O)Nc3ccc(C(F)(F)F)cc3)ccc2O[C@@H]1CN(C)Cc1ccncc1 | active |
| C[C@@H]1CN([C@H](C)CO)C(=O)c2cccc(NC(=O)Nc3ccc4c(c3)OCO4)c2O[C@H]1CN(C)Cc1ccc(Oc2ccccc2)cc1 | active |
| CC(C)NC(=O)N(C)C[C@@H]1Oc2cc(C#Cc3ccc(F)cc3)ccc2S(=O)(=O)N([C@@H](C)CO)C[C@@H]1C | inactive |
| C[C@@H]1CN([C@@H](C)CO)C(=O)c2cc(N(C)C)ccc2O[C@@H](C)CCCCO[C@@H]1CN(C)S(=O)(=O)c1cn(C)cn1 | inactive |
| C[C@@H]1CN([C@@H](C)CO)C(=O)c2cc(NC(=O)NC3CCCCC3)ccc2O[C@H]1CN(C)Cc1ccc(-c2ccccc2)cc1 | inactive |
| Cc1ccc(-c2cnc3c(c2)C(=O)N([C@H](C)CO)C[C@H](C)[C@@H](CN(C)C(=O)Cc2ccncc2)O3)cc1 | inactive |
| Cc1ccc2sc(N(CCCN(C)C)C(=O)c3ccc(S(=O)(=O)N(C)Cc4ccccc4)cc3)nc2c1C | active |
| C[C@@H]1CN([C@H](C)CO)C(=O)c2cc(NC(=O)Nc3ccc(C(F)(F)F)cc3)ccc2O[C@@H](C)CCCCO[C@H]1CN(C)Cc1ccc2c(c1)OCO2 | active |
| CC(C)CC#Cc1ccc2c(c1)O[C@H](CN(C)C(=O)C1CCOCC1)[C@@H](C)CN([C@H](C)CO)S2(=O)=O | inactive |
